Experimental data from PubChem BioAssay (NCI).
This is part of a sample that, as a whole, favours compounds with a hit. Of some 83,000 tested, about 20% had one in any assay.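 For each line, cells grew in 96-well plates with the test compound present at a single concentration for 48 hours.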 Unmarked numbers belong to inactive results. Activity calls are given as the source filed them. Rule for the calls: active = growth percent below 10; inactive = the rest.

What was measured:
Experiment in all cases: NCI-60 one-dose screen, 48 h (100 = growth as untreated, 0 = no growth, -100 = all killed)
Conditions in all cases: 10 µM unless noted
NCI-H23 lung = system: NCI-H23 lung
NCI-H226 lung = system: NCI-H226 lung
NCI-H322M lung = system: NCI-H322M lung
HOP-62 NSCLC = system: HOP-62 NSCLC
NCI-H460 lung = system: NCI-H460 lung
HOP-92 NSCLC = system: HOP-92 NSCLC
NCI-H522 lung = system: NCI-H522 lung
A549/ATCC NSCLC = system: A549/ATCC NSCLC
786-0 renal = system: 786-0 renal
COLO 205 colon = system: COLO 205 colon

SMILES | growth (NCI-H23 lung) | growth (NCI-H226 lung) | growth (NCI-H322M lung) | growth (HOP-62 NSCLC) | growth (NCI-H460 lung) | growth (HOP-92 NSCLC) | growth (NCI-H522 lung) | growth (A549/ATCC NSCLC) | growth (786-0 renal) | growth (COLO 205 colon)
Brc1ccc(Nc2csc(-c3ccccn3)n2)cc1 | 87.7% | 70.1% | 84.1% | 88.2% | 96.7% | 102% | 78.9% | 99.4% | 98.9% | 111%
C=C1C(=O)O[C@H]2[C@H]1CC/C(CNC(=O)/C=C/c1ccccc1)=C\CC[C@@]1(C)O[C@@H]21 | 54.5% | 64.8% | 71.9% | 80.3% | 39.7% | -40.9% (active) | -86.8% (active) | 46.8% | -64.4% (active) | -64.7% (active)
CN(C)c1ccc(Nc2c3ccccc3nc3cc(NC(=O)CCN4CCCC4)ccc23)cc1 | -42.5% (active) | -1.19% (active) | -14.6% (active) | -8.55% (active) | -65.5% (active) | -9.52% (active) | -32.8% (active) | -33.5% (active) | -54% (active) | -27.3% (active)
COc1cc2nc(-c3ccc(Cl)cc3)cc(OCCCN3CCC(O)CC3)c2cc1OC | 76.1% | 3.82% (active) | 58.3% | 63.2% | 23.8% | 38.1% | 33.4% | 34.9% | 75.2% | 23.8%
COc1cc(/C=C2\COc3ccc(-c4ccccc4)cc3C2=O)cc(OC)c1 | 70.1% | 87.4% | 85.9% | 113% | 66.7% | 70.3% | 39.2% | 72% | 89.3% | 107%
COc1cc(/C(C)=C(\c2ccc(Cl)cc2)c2ccc(OCCN(C)C)cc2)ccc1F | 76.5% | 91% | 69% | 87.6% | 7.61% (active) | 44.6% | 80.2% | 63.4% | 65.7% | -33.8% (active)
Cc1c(C(=O)NCCC(=O)NO)sc2ncnc(Nc3ccc(F)c(Cl)c3)c12 | 101% | 104% | 108% | 105% | 100% | 118% | 95.6% | 104% | 105% | 117%
Cc1nc2sccn2c1-c1cn2ccsc2n1 | 60.2% | 84.3% | 82.7% | 90.7% | 65.9% | 69.6% | 89.2% | 98.9% | 95.8% | 87.2%
Cc1c(C(=O)NCCC(=O)NO)sc2ncnc(Nc3ccc(NC(=O)Nc4cccc(C(F)(F)F)c4)cc3)c12 | 100% | 97.9% | 104% | 102% | 99.4% | 115% | 94.4% | 104% | 116% | 113%
CC(c1ccccc1)C(C(=O)c1ccccc1)c1ccccc1 (stereo not given) | 84.6% | 73.5% | 103% | 44.8% | 88.3% | 107% | 68.4% | 80% | 83.5% | 112%
COc1ccc(/C=C/c2nc(Nc3ccc(Cl)cc3)c3ccccc3n2)cc1 | 73.1% | 71.1% | 44.3% | 69% | 18.2% | 63.5% | 69.3% | 35% | 36.9% | 63.1%
COc1cc2c(=O)n(CCN(C)C)c3c4cc5c(cc4ccc3c2cc1OC)OCO5 | -20.7% (active) | -97.6% (active) | -15.7% (active) | -5.77% (active) | -31.6% (active) | -9.74% (active) | -37.9% (active) | -84.9% (active) | -58.7% (active) | -56.3% (active)
CC(C)(C)c1cc(/C=N/NC(=O)c2ccccc2NC(=O)c2cccs2)c(O)c(C(C)(C)C)c1 | 48.6% | 55.1% | 39.1% | 20.7% | -11% (active) | 75.4% | 27.8% | 12.8% | 18.4% | 4.49% (active)
O=[N+]([O-])c1cc(Br)c2cccc3c2c1CC3 | 106% | 103% | 106% | 118% | 106% | 97.1% | 108% | 98.5% | 96.5% | 118%
CC(C)(C)c1ccc(NS(=O)(=O)c2ccc3nc(NC(=O)c4cnccn4)[nH]c3c2)cc1 | 52% | 44.3% | 41.9% | 53.4% | 6.16% (active) | 36.7% | 20.4% | 38.8% | 30% | 21.7%
COc1ccc(C(=O)Cn2c(C(=O)c3ccccc3)nc3ccccc32)cc1 | 28.2% | 38.5% | 78.7% | 40.6% | 8.51% (active) | 54.7% | -28.1% (active) | 31.8% | 43.6% | 51%
COc1ccccc1NS(=O)(=O)c1cccc(C(=O)Nc2ccc(Br)cc2)c1 | 35.9% | 44.2% | 53.1% | 62.9% | 47% | 38.9% | 46.7% | 46% | 59.5% | 57.9%
COc1ccc(/C=C2\Oc3cc(OCCCCCN4CCCCC4)ccc3C2=O)cc1OC | 78.6% | 83.1% | 97.9% | 97.4% | 59.2% | 54.4% | 89.9% | 88.7% | 84.4% | 98.5%
O=S(=O)(NCCNc1nccc(-c2c(-c3cccc(O)c3)nc3occn23)n1)c1cccc(F)c1 | 97.9% | 105% | 97.3% | 121% | 95.9% | 93% | 81.1% | 92.6% | 91.5% | 30.1%
Cc1ccc(NC(C(=O)c2ccccc2)c2ccccc2)cc1 (stereo not given) | 59.5% | 75.3% | 97.3% | 80.2% | 46.9% | 39.8% | 34.4% | 58% | 75.5% | 41.9%
COc1cc2cc(CN3CCN(c4nccc(-c5ccc6ccccc6c5)n4)CC3)c(=O)[nH]c2cc1OC | 97.3% | 96.5% | 98.4% | 96.2% | -35.9% (active) | 98.4% | 85.6% | 2.34% (active) | 32.7% | 80%
CCOC(=O)c1ccc2c(c1)ncn2-c1ccc(NC(=O)Nc2cccc(C)c2)cc1 | 78.5% | 93.8% | 87.9% | 81.8% | 102% | 117% | 61.3% | 103% | 79.2% | 74.3%
